KB-3-1 cytotox: KB-3-1 parental cell cytotoxicity | KB-3-1 viability, CellTiter-Glo ATP luminescence, 72 h | Potency, µM (highest dose often 46.1 µM), actives largely listed as cytotoxic | 1.4% of 400,000 active | AID 1347075; further: nearly all actives have a fitted effect of over 60% in size
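Multi-concentration cytotoxicity screen in KB-3-1 cells grown in DMEM lacking phenol red with 10% FBS. After 72 h at 37 °C with compound, ATP-dependent luminescence was recorded.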
HT1080 IDH1KD tx: kills HT-1080 cells with IDH1 knockdown. HT-1080 IDH1 knockdown viability, ATP luminescence, 48 h. Potency, µM (series often up to 46.1 µM), actives largely listed as cytotoxic. 2% of 360,000 active
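CellTiter-Glo luminescence after 48 h compound exposure at 37 degrees C of IDH1-knockdown HT-1080 cells in 5% FBS RPMI. %Activity scaled between DMSO wells and cell-free media wells, with curves fitted and assigned curve classes.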
IL1B secr inh: inflammasome signaling inhibition, IL-1 beta readout; 4.7% of 360,000 active; activity change, % at 57.5 µM; THP-1 LPS/ATP IL-1B secretion, AlphaLISA, 16 h; active compounds read low; in the data active means activity change below about -50%; inconclusive means mostly about -30% to -49%
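Secreted IL-1B measured by AlphaLISA bead assay after 16 h compound exposure of THP-1 cells; compounds (final up to 57.5 uM) added 1 h before LPS (250 ng/mL) and ATP (1.25 mM) stimulation; lower signal means less secretion.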
KB-V1 MDR tox: kills drug-selected multidrug resistant KB-V1 cells | 3.4% of 400,000 active | Potency, µM (highest dose often 46.1 µM), most hits filed as cytotoxic | KB-V1 MDR cells viability, CellTiter-Glo, 72 h | AID 1347076; further: nearly all actives have a fitted effect of over 60% in size
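Potencies derive from concentration-effect curves fitted to normalized luminescence (CellTiter-Glo) of KB-V1 cells treated for 72 h at 37 degrees C in phenol-red-free DMEM containing 10% FBS.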
HT1080NT lethal: kills 2HG-producing HT-1080-NT fibrosarcoma cells; HT-1080-NT fibrosarcoma viability, CellTiter-Glo ATP luminescence, 48 h; Potency, µM (doses to about 46.1 µM), actives largely listed as cytotoxic; 1.6% of 360,000 active;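 further: NT is the 2HG producing partner of a matched IDH1 knockdown line; nearly all actives have a fitted effect of over 55% in size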
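750 cells/well, RPMI + 5% FBS; 2 h settle, compound pin-transfer, 48 h at 37 degrees C. CellTiter-Glo 10 min RT, luminescence. Normalized to DMSO and media-only wells.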
A number is an active result; – = inactive; ? = inconclusive; · = no result shown. A selection: hits, their analogues and other compounds. The true share with any hit is near 8.8%. Unless noted, the call rests on the fitted dose curve; in most records, active means well fitted curve in the direction sought with a large enough effect; inconclusive means small, poorly fitted or top-dose-only effect, or another doubt; inactive means no such curve, though single readings can be large; an effect the other way counts as inactive or inconclusive.

SMILES	KB-3-1 cytotox	HT1080 IDH1KD tx	IL1B secr inh	KB-V1 MDR tox	HT1080NT lethal
COc1ccc(C2C3=C(CC(C)(C)CC3=O)Nc3cc4c(cc32)OCO4)cc1 (configuration not stated)	–	–	-60.0	–	–
COc1cccc(CNC(=O)CN2C(=O)N(c3c(C)cccc3C)S(=O)(=O)c3ccccc32)c1OC	–	·	·	?	·
O=C(Nc1ccnn1C1CCN(C/C=C/c2ccccc2)CC1)c1cccc(F)c1	–	?	-52.9	–	–
CCN(CC)c1ccc2nc3ccccc3[n+](CC)c2c1	3.7µM	23µM	-101	9.2µM	26µM
COc1c(OC(C)=O)ccc(/C=C/c2ccc3cccc(OCc4ccccc4)c3n2)c1[N+](=O)[O-]	16µM	?	-50	?	?
O=C1OC(=O)c2cc([N+](=O)[O-])ccc21	–	–	-54	–	–
COc1ccc(OC)c(NC(=O)c2cc(C3CC3)nc3c2c(C)nn3-c2ccc(C)cc2)c1	–	·	·	–	·
Cc1cc2cc(C)c3nnc(SCC(=O)NCc4ccc5c(c4)OCO5)n3c2cc1C	–	–	–	?	–
Cc1cc(C(=O)N/N=C2\CC(=O)c3ccccc32)c(C)n1-c1ccccc1	–	–	–	–	–
Cc1ccc(S(=O)(=O)N2CCOCC2)cc1NC(=O)COC(=O)CCc1c[nH]c2ccccc12	·	–	–	·	–
CC(=O)Nc1ccc(S(=O)(=O)NCCC(=O)N2CCC(Cc3ccccc3)CC2)cc1	?	–	–	?	–
Cc1cc(N/N=C/c2ccc([N+](=O)[O-])o2)nc2ccccc12	–	–	–	?	–
COc1ccccc1NC(=S)N1CCNC(=O)C1CC(=O)Nc1cccc(C)c1 (configuration not stated)	–	–	–	?	–
C=C(C)C1(O)OC(=O)C=C1OC (configuration not stated)	–	–	-76	?	–
Cc1cccc(NC(=S)N(Cc2cccs2)Cc2cc3cc(C)cc(C)c3[nH]c2=O)c1	?	–	–	20.6µM	–
COc1ccc(C2CC(=O)c3cnc4c(-c5ccc(F)cc5)c(C)nn4c3C2)cc1OC (configuration not stated)	–	·	·	–	·
NC1=NC(=Nc2ccc(S(N)(=O)=O)cc2)c2ccccc21	–	–	–	–	–
OC[C@@H]1CN(Cc2cccs2)C[C@H](n2cnc3c(N4CCN(c5ccccc5)CC4)ncnc32)O1	–	?	–	–	–
CCOC(=O)/C(=N/Nc1ccccc1)Sc1nnc(CCc2ccccc2)n1-c1ccccc1	–	–	-73	?	–
O=C(Nc1ccccc1C(=O)Nc1ccccn1)c1ccc([N+](=O)[O-])cc1	–	–	–	–	–
CCOC(=O)c1nn(-c2ccc(OCC)cc2)c2nc(-c3ccco3)c(C#N)c(=O)n12	–	–	–	–	–
COc1ccc(-c2csc(C(NC(C)=O)c3cccc(F)c3)n2)cc1 (configuration not stated)	–	–	–	?	–
COc1ccc(-c2cnc3c(NC=O)cc(-c4cc(OC)c(OC)c(OC)c4)cn23)cc1OC	?	?	–	23µM	?
Cc1ccc2[nH]c(=O)c(CN(Cc3nnnn3Cc3ccccc3)C3CCCC3)cc2c1	–	–	-69	–	–
COc1cccc(CNc2nc(NCc3ccccc3)nc3ccsc23)c1	?	?	-55	9.2µM	21µM
SMILES	KB-3-1 cytotox	HT1080 IDH1KD tx	IL1B secr inh	KB-V1 MDR tox	HT1080NT lethal
O=C(/C=C/c1ccc(F)cc1)N1CCN(c2ccccn2)CC1	–	–	–	–	–
Fc1ccc(-n2nc(-c3ccccc3)c3cnc4ccccc4c32)cc1Cl	–	·	·	–	·
Cc1ccc(NC(=O)c2cc(Cl)nc3ccccc23)cc1	–	–	–	–	–
Cc1ccc(OCCn2c(=O)n(C)c3ccccc32)cc1	–	–	–	–	–
O=[N+]([O-])c1ccc(N2CCOCC2)c([N+](=O)[O-])c1	–	–	–	–	–
O=C(Nc1ccc(Br)cn1)c1ccc(Br)s1	?	?	–	23µM	–
O=C1Nc2cc(C(=O)NCCCN3CCCC3)ccc2S/C1=C/c1ccccc1F	–	–	?	–	–
O=C(NCc1ccccc1)c1ccc(S(=O)(=O)N2CCCCCC2)cc1	–	–	–	?	–
Cc1cc2cc(C(c3nnnn3C3CCCC3)N(Cc3cccnc3)Cc3ccco3)c(=O)[nH]c2cc1C (configuration not stated)	–	10µM	?	–	?
C(=N\Nc1nc2ccccc2s1)/c1ccccn1	?	6.5µM	-95	?	?
COc1ccc(C(OC(=O)c2ccco2)C(=O)NC2CCCCC2)cc1 (configuration not stated)	–	–	–	–	–
Cc1cccc2cc(CN(Cc3nnnn3Cc3ccco3)C3CCCC3)c3nnnn3c12	–	–	–	12µM	–
NC(=O)C12CCCC(Br)(CCC1)C2	–	–	-62.5	–	–
CCOc1ccc(Cl)cc1-c1cc(C(=O)NCc2cccc(C(F)(F)F)c2)[nH]n1	–	?	–	–	?
CCOC(=O)/C=C/C(=O)OCC(=O)NCc1ccccc1	–	–	-91	?	–
O=C(c1ccc(-c2ccccc2)cc1)c1ccccc1C(=O)N1CCOCC1	–	–	–	20.6µM	–
COc1cc(C2c3cc4c(cc3OC(Nc3ccc(C(=O)O)cc3)C2C)OCO4)cc(OC)c1OC (configuration not stated)	0.184µM	?	–	–	0.517µM
COc1ccc(-n2cnc3cc(NCc4ccccn4)ccc32)cc1	–	–	–	?	–
CC(C)CC1NC(=S)N(Cc2ccccc2)C1=O (configuration not stated)	?	?	–	20.6µM	?
COc1cc([N+](=O)[O-])ccc1NC(=O)NCC1CCN(Cc2ccc(Cl)cc2)CC1	?	?	-79	–	?
Cc1c(C(=O)NCc2ccccc2Cl)sc2nc3n(c(=O)c12)CCCC3	–	·	·	–	·
O=C(Nc1nc(=O)c2ccccc2s1)c1ccc(F)cc1	–	1.4µM	-99	–	16µM
Clc1cccc(Cl)c1C1=NOC(c2nnc(-c3ccccc3)o2)C1 (configuration not stated)	–	–	–	–	–
CC(/C=N/N1CCN(c2ccccc2)CC1)=C\c1ccccc1	–	–	–	–	–
O=C1OC(/C(=C\Nc2ccccc2)[N+](=O)[O-])c2ccccc21 (configuration not stated)	–	?	-104	–	?
Cc1cc(C2=NNC(=NCCc3ccccc3)SC2)c(C)n1CC1CCCO1 (configuration not stated)	–	–	-77	–	?
Cc1cc(C)c2c(n1)nn1c(NCCCN(C)C)cc(C)nc21	–	–	–	–	–
CCCC(=O)Nc1cccc(NC(=O)c2ccc([N+](=O)[O-])cc2Cl)c1	–	–	–	–	–
O=C(CN1C(=O)NC2(CCCCCC2)C1=O)N1CCC(Cc2ccccc2)CC1	?	–	–	18µM	–
CC(=O)Nc1cc(O)cc(O)c1	–	–	–	–	–
